Here are results for 14 compounds from PubChem BioAssay.

A number with no mark means an inactive call. Some of the results follow. Active and inactive are the calls of the source.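 Rule for the calls, unless noted: active = inhibition above the hit cutoff computed for the primary STAT3 screen (cut at about 44% in these data); inactive = the rest.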

Test [1] in a line: blockers of IL-6 STAT3 signaling – U3A cells, luciferase, luminescence, confirmation (AID 1265).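 Note: 0% = IL-6 plus DMSO and 100% = IL-6 plus nifuroxazide control.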 Particulars: IL-6 STAT3 luciferase reporter, at 5.7 µM, hits give high values, cell line lacks STAT1.
A short description of test [2]: inhibition of TNF-alpha-driven NF-kB transcription – cell-based, HEK293T, luciferase, TNF-alpha stimulus, counter-screen for STAT3 inhibitor project, confirmation (AID 1308;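 active = inhibition above the mean of solvent-only control wells plus 3 SD, cutoff set per campaign, cut at about 13% in these data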;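 note: 0% = TNF-alpha with DMSO and 100% = TNF-alpha with MG high control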). The note with it: HEK293T NF-kB luciferase reporter, TNF-alpha induced; at 5.7 µM; hits give high values. For orientation: The purpose of a counterscreen is to sort out artefacts and off-target activity.

Test [3] can be described thus: inhibition of STAT1-driven transcription – cell-based, NIH 3T3, luciferase luminescence, IFN-gamma, counter-screen for STAT3 inhibitor project, confirmation (AID 1317;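 active = inhibition above the mean plus 3 SD of solvent-only control wells, limit set per screening run, cut at about 16% in these data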;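 note: 0% = DMSO with IFN-gamma and 100% = nifuroxazide control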). Particulars: NIH 3T3 STAT1-luciferase reporter, IFN-gamma induced, at 5.7 µM, hits give high values.
For test [4], the target named is Photoreceptor-specific nuclear receptor (Homo sapiens) (UniProt Q9Y5X4). The test can be described thus: retest of NR2E3-NCOR disrupting agonists – cell-based, luminescence, CHO-S two-hybrid, confirmation (AID 624378;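 active = average inhibition above a cutoff equal to the mean inhibition of all tested compounds plus one SD, cut at about 70% in these data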;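 note: 0% = DMSO in NR2E3 cells and 100% = DMSO in cells lacking NR2E3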). Particulars: CHO-S mammalian two-hybrid NR2E3-NCOR, luciferase luminescence; at 3.98 µM; hits give high values.
Photoreceptor-specific nuclear receptor (Homo sapiens), sequence (Q9Y5X4 whole entry, looked up): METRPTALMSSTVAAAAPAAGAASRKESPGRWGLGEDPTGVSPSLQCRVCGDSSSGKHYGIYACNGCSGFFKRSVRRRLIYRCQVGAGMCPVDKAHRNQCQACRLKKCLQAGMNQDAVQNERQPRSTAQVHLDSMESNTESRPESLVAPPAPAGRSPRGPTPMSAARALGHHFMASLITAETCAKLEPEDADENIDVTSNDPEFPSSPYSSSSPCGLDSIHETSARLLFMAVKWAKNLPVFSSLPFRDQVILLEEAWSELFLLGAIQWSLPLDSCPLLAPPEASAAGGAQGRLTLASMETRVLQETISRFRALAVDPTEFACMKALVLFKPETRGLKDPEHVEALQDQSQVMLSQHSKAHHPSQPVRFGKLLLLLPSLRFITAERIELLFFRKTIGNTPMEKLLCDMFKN
Test [5] in a line: nonselective effects on VP16 transactivation – cell-based, luminescence, CHO-S, high throughput, counter-screen for NR2E3 agonist project, confirmation (AID 624379;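 active = mean inhibition above a cutoff equal to the average over all tested compounds plus one standard deviation, cut at about 70% in these data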;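 note: 0% = DMSO with VP16-transfected cells and 100% = DMSO with cells lacking VP16; higher means less reporter light so more repression of VP16 activity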). Particulars: CHO-S GAL4-VP16 luciferase reporter, at 3.98 µM, hits give high values.
A short description of test [6]: VP16-driven transactivation reporter suppression – cell-based, luminescence, HEK293, counter-screen for COUP-TFII antagonist project (AID 687007; in the data active = inhibition above about 13%). The note with it: HEK293 Gal4-VP16 luciferase reporter, at 8.5 µM, hits give high values.
Test [7] addresses COUP transcription factor 2 (Homo sapiens) (UniProt P24468). The test can be described thus: retest of COUP-TFII reporter suppressors – cell-based, luciferase reporter, HEK293, triplicate, confirmation (AID 687008;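 active = mean inhibition over three repeats above a set limit taken from the earlier primary screen, cut at about 38% in these data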;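 note: 100% = cells given the luciferase reporter alone without the COUP-TF2 vector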). The note with it: HEK293 NGFI-A luciferase reporter, luminescence; at 8.5 µM; hits give high values. For orientation: Reporter assays use an easily measured gene product as a stand-in for the process of interest.

For test [8], the target named is Peroxisome proliferator-activated receptor gamma (Homo sapiens) (UniProt P37231). The experiment in a line: retested PPARg-SRC-2 recruitment enhancers – biochemical, HTS, confirmation (AID 1297; in the data active = activation above about 22%;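 note: 0% = vehicle alone and 100% = reference agonist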). Particulars: biochemical SRC-2 recruitment by PPARgamma; at 8 µM; hits give high values.
Peroxisome proliferator-activated receptor gamma (Homo sapiens), sequence (P37231 whole entry, looked up): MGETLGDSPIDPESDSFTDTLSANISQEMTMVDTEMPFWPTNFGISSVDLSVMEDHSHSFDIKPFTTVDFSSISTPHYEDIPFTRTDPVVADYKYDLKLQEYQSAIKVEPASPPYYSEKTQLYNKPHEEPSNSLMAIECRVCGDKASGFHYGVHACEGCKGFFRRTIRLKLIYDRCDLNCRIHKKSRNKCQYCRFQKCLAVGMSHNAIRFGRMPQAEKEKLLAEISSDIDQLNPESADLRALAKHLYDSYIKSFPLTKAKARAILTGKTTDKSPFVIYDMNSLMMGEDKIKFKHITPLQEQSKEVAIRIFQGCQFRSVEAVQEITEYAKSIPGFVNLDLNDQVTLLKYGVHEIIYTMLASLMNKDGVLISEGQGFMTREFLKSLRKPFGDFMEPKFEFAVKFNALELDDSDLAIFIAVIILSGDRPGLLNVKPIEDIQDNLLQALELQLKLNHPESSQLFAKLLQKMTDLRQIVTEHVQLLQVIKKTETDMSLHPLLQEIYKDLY
Test [9] shares this target. The test can be described thus: retest of SRC-1 recruitment enhancers for PPARgamma – biochemical, confirmation (AID 1300; in the data active = activation above about 20%;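 note: 0% = vehicle wells and 100% = reference agonist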). Particulars: PPARgamma–SRC-1 coactivator recruitment biochemical assay; at 8 µM; hits give high values.
Test [10] has as its target Peroxisome proliferator-activated receptor gamma (Homo sapiens) + Nuclear receptor coactivator 3 (Homo sapiens) (UniProt P37231+Q9Y6Q9). The test can be described thus: agonists promoting SRC-3 binding to PPARgamma – biochemical, confirmation (AID 1301; in the data active = activation above about 24%;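 note: 0% = vehicle wells and 100% = reference agonist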). The note with it: biochemical PPARgamma-SRC-3 coactivator recruitment, agonist mode; at 8 µM; hits give high values.
Test [11] can be described thus: StAR promoter reporter inhibitors, counter-screen for LRH-1 inverse agonist project, cell-based, luminescence, high throughput (AID 651611; in the data active = inhibition above about 28%). The note with it: StAR promoter luciferase reporter counterscreen, at 3.6 µM, hits give high values.
The target of test [12] is Nuclear receptor subfamily 5 group A member 2 (Homo sapiens) (UniProt O00482). The test can be described thus: NR5A2 activity suppression in reporter cells – cell-based, luminescence, confirmation (AID 651613; in the data active = inhibition above about 42%;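 note: HEK293T cells co-transfected with LRH-1 and StAR promoter luciferase reporter; 0% = vehicle wells and 100% = parental cells lacking receptor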). The note with it: cell-based LRH-1 luciferase reporter, inverse agonism; at 3.6 µM; hits give high values.
Nuclear receptor subfamily 5 group A member 2 (Homo sapiens), sequence (O00482 whole entry, looked up): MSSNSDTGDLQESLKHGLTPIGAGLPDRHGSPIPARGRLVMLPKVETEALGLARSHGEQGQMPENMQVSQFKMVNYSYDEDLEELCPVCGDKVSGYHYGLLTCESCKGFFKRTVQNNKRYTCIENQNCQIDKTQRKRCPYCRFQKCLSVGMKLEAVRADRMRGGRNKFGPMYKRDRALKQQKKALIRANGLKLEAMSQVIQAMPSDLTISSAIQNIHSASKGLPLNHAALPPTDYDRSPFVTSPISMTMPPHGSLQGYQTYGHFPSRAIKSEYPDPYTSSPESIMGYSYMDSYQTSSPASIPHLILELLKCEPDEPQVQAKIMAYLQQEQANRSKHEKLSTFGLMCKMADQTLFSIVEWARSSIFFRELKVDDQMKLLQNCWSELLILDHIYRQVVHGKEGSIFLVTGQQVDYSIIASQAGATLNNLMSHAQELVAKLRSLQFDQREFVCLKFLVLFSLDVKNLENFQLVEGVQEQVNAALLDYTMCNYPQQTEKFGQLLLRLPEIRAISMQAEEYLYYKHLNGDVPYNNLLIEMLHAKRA
In test [13] the target is Steroidogenic factor 1 (Homo sapiens) (UniProt Q13285). The test can be described thus: inverse agonism at SF1 nuclear receptor – cell-based, luminescence, high throughput, counter-screen for LRH-1 inverse agonist project (AID 651614; in the data active = inhibition above about 44%;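 note: cells cotransfected with StAR promoter reporter and SF1 expression vector; 0% = vehicle on cells with receptor and 100% = vehicle on cells lacking receptor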). Particulars: cell-based SF1 luciferase reporter, at 3.6 µM, hits give high values.
Steroidogenic factor 1 (Homo sapiens), sequence (Q13285 whole entry, looked up, the tested form may be a part): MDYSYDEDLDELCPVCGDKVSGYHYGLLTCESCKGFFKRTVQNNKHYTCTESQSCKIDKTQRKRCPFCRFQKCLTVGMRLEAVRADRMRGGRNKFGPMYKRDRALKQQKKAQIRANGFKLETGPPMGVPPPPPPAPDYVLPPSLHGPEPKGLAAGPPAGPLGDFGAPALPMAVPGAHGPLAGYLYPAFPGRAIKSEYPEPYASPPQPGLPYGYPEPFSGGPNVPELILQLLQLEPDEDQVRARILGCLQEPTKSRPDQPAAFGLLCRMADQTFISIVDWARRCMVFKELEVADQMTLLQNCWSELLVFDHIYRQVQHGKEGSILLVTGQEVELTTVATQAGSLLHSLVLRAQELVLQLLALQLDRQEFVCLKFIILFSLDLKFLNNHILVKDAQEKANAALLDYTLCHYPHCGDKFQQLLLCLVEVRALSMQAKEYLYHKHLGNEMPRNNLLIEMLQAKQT
Test [14] can be described thus: compounds suppressing VP16-driven luciferase signal – cell-based, luminescence, high throughput, counter-screen for LRH-1 inverse agonist project (AID 651615; in the data active = inhibition above about 33%). Particulars: Gal4-VP16 luciferase reporter cells, at 3.6 µM, hits give high values.
Test [15] addresses Nuclear receptor coactivator 1 (Homo sapiens) (UniProt Q15788). The test can be described thus: NCOA1 GAL4-fusion reporter inhibition – cell-based, luminescence, quadruplicate, confirmation (AID 588820;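 active = mean inhibition above 46.68%, the untreated control wells mean plus 3 SD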;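 note: 0% = DMSO wells and 100% = gossypol 36 µM treated wells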). Particulars: HEK293 GAL4-SRC1 luciferase reporter, at 3.6 µM, hits give high values.
Test [16] in a line: repression of VP16-driven luciferase reporter – cell-based, luminescence, high throughput, counter-screen for SRC1 inhibitor project (AID 588824; in the data active = inhibition above about 25%). Particulars: cell-based VP16 transactivation luciferase luminescence; at 3.6 µM; hits give high values.

In general, inhibition refers to the relative decrease from the control value, in per cent.

COUP transcription factor 2 (Homo sapiens), sequence (P24468 whole entry, looked up): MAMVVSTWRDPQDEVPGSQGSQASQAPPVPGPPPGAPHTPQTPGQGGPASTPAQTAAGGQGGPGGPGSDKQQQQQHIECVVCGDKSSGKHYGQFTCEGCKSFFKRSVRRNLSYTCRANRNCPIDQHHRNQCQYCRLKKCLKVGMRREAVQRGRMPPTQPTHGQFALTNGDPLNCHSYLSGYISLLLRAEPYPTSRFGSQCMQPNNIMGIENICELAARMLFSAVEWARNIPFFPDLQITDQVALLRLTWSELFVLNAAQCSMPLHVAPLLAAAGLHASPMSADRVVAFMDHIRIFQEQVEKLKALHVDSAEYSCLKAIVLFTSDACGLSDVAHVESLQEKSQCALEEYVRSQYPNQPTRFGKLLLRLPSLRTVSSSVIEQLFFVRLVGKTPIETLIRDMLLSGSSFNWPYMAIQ
Peroxisome proliferator-activated receptor gamma (Homo sapiens) + Nuclear receptor coactivator 3 (Homo sapiens), sequence (P37231 whole entry, looked up): as the sequence (P37231 whole entry, looked up) above
Peroxisome proliferator-activated receptor gamma (Homo sapiens) + Nuclear receptor coactivator 3 (Homo sapiens), sequence (Q9Y6Q9 whole entry, looked up): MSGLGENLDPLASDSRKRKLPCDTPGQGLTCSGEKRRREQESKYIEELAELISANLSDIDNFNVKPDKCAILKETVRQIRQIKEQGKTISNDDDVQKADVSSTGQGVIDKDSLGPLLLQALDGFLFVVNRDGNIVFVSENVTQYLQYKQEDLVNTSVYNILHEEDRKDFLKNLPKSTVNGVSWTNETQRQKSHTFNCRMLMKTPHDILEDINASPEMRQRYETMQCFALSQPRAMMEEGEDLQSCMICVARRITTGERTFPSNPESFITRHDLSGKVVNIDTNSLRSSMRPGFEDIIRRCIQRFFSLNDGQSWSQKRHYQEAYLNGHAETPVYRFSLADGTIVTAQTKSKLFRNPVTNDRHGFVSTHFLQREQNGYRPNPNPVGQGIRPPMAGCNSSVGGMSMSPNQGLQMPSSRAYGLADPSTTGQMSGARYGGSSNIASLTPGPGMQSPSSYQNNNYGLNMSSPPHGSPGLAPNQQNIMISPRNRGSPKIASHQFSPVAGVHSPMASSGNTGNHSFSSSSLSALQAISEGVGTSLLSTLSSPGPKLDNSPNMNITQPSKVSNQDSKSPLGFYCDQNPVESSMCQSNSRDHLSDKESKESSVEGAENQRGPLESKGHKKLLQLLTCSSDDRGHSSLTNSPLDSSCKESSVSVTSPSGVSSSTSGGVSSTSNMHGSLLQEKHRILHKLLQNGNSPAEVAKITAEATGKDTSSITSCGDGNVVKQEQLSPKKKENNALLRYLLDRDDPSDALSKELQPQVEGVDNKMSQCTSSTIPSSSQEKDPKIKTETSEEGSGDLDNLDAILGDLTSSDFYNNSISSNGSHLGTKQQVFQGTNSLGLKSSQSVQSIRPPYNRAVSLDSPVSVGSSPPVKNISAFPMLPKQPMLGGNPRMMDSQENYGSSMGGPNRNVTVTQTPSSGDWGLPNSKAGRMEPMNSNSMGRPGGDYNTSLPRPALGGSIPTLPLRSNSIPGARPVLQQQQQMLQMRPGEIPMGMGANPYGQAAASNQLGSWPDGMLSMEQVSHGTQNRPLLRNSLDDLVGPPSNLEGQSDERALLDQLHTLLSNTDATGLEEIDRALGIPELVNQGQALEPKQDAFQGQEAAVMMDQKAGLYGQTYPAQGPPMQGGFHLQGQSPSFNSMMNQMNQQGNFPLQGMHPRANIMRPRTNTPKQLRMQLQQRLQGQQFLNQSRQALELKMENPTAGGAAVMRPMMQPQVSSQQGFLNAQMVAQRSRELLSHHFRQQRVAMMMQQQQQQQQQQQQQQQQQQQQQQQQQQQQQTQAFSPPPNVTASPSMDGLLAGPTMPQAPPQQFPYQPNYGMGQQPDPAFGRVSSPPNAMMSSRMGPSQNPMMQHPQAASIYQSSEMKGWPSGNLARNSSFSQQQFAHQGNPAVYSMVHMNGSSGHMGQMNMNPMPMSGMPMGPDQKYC

`O=C(Nc1nc2ccccc2s1)c1ccc2c(c1)OCO2`: the inhibition in test [1] was 41.7%; in [2] it was 10.6%; in test [3], -93.8%.

As to `COc1ccc(NS(=O)(=O)c2ccc(NC(C)=O)cc2)cc1OC`, the inhibition in test [1] was 26.4%; in [2], 5.93%; in test [3], 17.1% (active).

`Cc1cc(NC(=O)c2cc(-c3cccs3)on2)nn1Cc1ccc(Cl)cc1`: the inhibition in [1] was 46.6% (active); in test [2], 8.43%; in test [3], 0.57%.

Consider `CCCCOc1ccc(-c2nnc(-c3ccco3)o2)cc1`, for which the values for the inhibition in [1], in test [2] and in test [3] were 21.3%, -24.1% and -66.4%, respectively.

As to `O=c1c2c(nc3n1CCCCC3)sc1c(O)cccc12`, the inhibition in test [1] is 45.2% (active); in test [2] it was -0.37%; in [3] it was 3.33%.

As to `COc1ccc(Cn2c(=O)sc3ccccc32)cc1OC`, the inhibition in test [1] was 36.6%; in test [2], 2.57%; in test [3], 13.3%; in test [4], 70.9% (active); in test [5], 64.8%; in test [6] it was -3.5%. Further, the inhibition in [7] was 26.6%.

In the case of `Cn1c(-c2sc3cc(C(F)(F)F)cnc3c2-c2ccccc2)n[nH]c1=S`, the activation was 89.8% (active) in test [8], 67% (active) in test [9] and 53.5% (active) in [10].

Consider `Cn1c(=O)cc(SCC(=O)N2CCN(C(=O)c3ccco3)CC2)c2ccccc21`, for which the activation in test [8] was 22.2% (active); in test [9], 12.7%; in [10], 17.9%.

With `CCc1ccc(-n2c(SCc3cc(=O)n4cc(Br)ccc4n3)nc3[nH]ncc3c2=O)cc1`, the activation in [8] was 40.9% (active); in [9] it was 26.6% (active); in [10], 28.8% (active).

`O=C(Nc1cccc(S(=O)(=O)Nc2ccc(Cl)cc2)c1)c1ccc2c(c1)OCCO2`: the inhibition in test [1] was 55.6% (active); in test [2] it was 15.4% (active); in test [3] it was 17.7% (active); in [6] it was -4.16%; in test [7], 42.2% (active).

Turning to `COc1ccc(NS(=O)(=O)c2ccc(NC(=O)c3ccc(N(C)S(C)(=O)=O)cc3)cc2)cc1`, the inhibition is 56.6% (active) in [1]; 9.03% in [2]; 5.2% in test [3]; 19.3% in test [11]; 50.5% (active) in test [12]; 46.7% (active) in [13]. Further, the inhibition in [14] is 40.7% (active); in test [6], 8.59%; in test [7] it was 45% (active).

Turning to `O=C(Nc1nc(-c2ccc3c(c2)OCO3)cs1)c1ccncc1`, the inhibition in test [1] is 49.5% (active); in [2], 11.5%; in test [3] it was 6.97%; in test [6], -26.7%; in [7], 50.7% (active).

As to `Cc1ccc(S(=O)(=O)Nc2ccc3ncccc3c2)cc1`, the inhibition in test [1] was 42.9%; in test [2], 3.83%; in [3] it was 18% (active); in [15] it was -9.28%; in test [16], 5.01%; in test [4] it was 89.4% (active). The inhibition in test [5] was 74.4% (active); in test [11], 14.9%; in [12] it was 47.2% (active); in test [13], 36.3%; in [14] it was 18.1%.

In the case of `CN(Cc1cccnc1)C(=O)c1cc(COc2ccc3ncccc3c2)on1`, the inhibition in test [1] was 75.9% (active); in test [2], 25.1% (active); in [3] it was 27.1% (active); in [15], -14.7%; in [16], 26.4% (active); in test [4], 89.1% (active). Besides, the inhibition was 78.8% (active) in [5], 0.64% in test [6] and 59% (active) in test [7].
